Data reported in ChEMBL document CHEMBL3988442, “University of Dundee, Small-Polar-MMV Screening Library” (2021).
For some assays here: Results with a measured potency or affinity are listed apart.

What was measured:
Parameters in all cases: scale not given: direction of the effect not stated beside the values
[1] = target: Protein translocase subunit SecA (Escherichia coli (strain K12)) (UniProt P10408); experiment: Assay to Identify E. coli SecA ATPase Inhibitors; type: functional; conditions: 30 µM
[2] = target: T1, Ubiquitin-activating enzyme e1, putative (Leishmania donovani (strain BPK282A1)) (UniProt E9BSI1); experiment: Leishmania donovani Ubiquitin Activating Enzyme (LdE1); type: functional; conditions: 30 µM
T1 sequence (whole entry): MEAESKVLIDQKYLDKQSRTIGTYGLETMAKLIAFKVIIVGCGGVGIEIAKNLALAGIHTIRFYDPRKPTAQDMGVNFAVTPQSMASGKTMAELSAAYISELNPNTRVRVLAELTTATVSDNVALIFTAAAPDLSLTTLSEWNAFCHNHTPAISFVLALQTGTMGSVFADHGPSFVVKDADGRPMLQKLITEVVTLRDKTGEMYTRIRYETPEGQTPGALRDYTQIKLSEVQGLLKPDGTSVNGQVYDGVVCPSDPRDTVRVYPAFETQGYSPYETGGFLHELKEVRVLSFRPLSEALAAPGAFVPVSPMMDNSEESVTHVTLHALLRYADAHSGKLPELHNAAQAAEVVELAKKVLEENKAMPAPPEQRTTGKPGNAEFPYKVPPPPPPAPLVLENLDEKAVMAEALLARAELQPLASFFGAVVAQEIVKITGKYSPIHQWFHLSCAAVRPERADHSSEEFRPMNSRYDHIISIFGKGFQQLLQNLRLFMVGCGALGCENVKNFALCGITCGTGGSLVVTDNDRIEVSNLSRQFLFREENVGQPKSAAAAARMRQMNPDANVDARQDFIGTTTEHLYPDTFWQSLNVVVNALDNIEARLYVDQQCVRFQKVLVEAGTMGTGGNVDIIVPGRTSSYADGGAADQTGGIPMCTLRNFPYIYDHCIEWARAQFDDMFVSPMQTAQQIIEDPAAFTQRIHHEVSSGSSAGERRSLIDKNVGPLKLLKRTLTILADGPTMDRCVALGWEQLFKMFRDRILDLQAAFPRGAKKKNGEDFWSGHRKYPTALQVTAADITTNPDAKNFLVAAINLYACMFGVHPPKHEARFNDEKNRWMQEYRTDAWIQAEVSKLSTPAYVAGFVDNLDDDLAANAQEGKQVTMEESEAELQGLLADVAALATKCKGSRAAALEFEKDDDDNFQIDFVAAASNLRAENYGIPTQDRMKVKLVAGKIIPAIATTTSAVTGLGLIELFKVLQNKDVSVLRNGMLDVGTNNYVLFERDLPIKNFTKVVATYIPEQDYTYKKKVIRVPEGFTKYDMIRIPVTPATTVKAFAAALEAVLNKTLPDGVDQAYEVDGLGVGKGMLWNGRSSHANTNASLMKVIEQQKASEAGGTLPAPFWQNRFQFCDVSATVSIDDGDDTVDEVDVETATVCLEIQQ

[3] = target: AMP-activated protein kinase, AMPK (Homo sapiens) (UniProt P54646+O43741+P54619+Q9UGJ0+Q9Y478+Q13131+Q9UGI9); experiment: AMP-dependent Kinase enzyme assay. An in vitro enzyme assay that detects ADP turnover that is directly proportional to AMPK activity. This uses naive AMPK that is activated during the assay with MK-8722; type: functional; conditions: 30 µM
[4] = target: Sialic acid-binding Ig-like lectin 9 (Homo sapiens) (UniProt Q9Y336); experiment: Hs-Siglec9 ALPHAscreen SOP 20170721; conditions: 10 µM
[5] = system: Trypanosoma cruzi; experiment: Trypanosoma cruzi phosphomannomutase and mannose-1-phosphate guanylyltransferase assay; type: functional; conditions: 10 µM
[6] = target: T2, Arginase-2, mitochondrial (Homo sapiens) (UniProt P78540); experiment: in vitro enzyme assay to detect the production of urea directly proportional to the activity of Arginase II; type: functional; conditions: 33.3 µM; note: in the data most compounds retested in dose-response had high values
T2 sequence (whole entry): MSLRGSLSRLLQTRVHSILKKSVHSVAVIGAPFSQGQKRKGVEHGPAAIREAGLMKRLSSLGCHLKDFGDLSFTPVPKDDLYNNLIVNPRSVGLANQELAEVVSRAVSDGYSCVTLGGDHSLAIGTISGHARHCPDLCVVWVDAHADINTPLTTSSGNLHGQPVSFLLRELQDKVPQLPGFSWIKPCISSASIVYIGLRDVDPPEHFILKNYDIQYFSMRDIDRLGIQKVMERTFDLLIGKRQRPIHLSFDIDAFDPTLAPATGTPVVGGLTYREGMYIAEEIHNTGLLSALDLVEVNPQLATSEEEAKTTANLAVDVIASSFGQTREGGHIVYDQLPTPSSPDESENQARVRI

[7] = target: T3, Proteasome subunit beta (Trypanosoma cruzi) (UniProt O96673); experiment: Trypanosoma cruzi proteasome chymotrypsin-like activity (TcProtChymo) assay.; note: in the data most compounds retested in dose-response had high values; type: functional; conditions: 9.37 µM
T3 sequence (whole entry): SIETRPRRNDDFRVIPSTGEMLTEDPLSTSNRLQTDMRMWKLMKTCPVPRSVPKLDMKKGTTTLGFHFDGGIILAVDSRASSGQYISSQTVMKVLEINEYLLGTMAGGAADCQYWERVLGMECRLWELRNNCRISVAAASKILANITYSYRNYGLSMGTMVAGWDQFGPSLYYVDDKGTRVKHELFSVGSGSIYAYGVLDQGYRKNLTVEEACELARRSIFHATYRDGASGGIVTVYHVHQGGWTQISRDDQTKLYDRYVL

[8] = species on record: Homo sapiens; experiment: To identify inhibition of the IFN signalling (Jak-Stat) pathway via expression of an eGFP reporter gene under the control of an IFN-stimulated response element (ISRE) containing MxA promoter.; type: functional; conditions: 30 µM
[9] = target: T4, Tyrosyl-tRNA synthetase, putative (Trypanosoma cruzi (strain CL Brener)) (UniProt Q4DSP6); experiment: Trypanosoma cruzi tyrosyl tRNA synthetase (TcYRS) _High Tyrosine SOP; type: functional; conditions: 30 µM; note: in the data most compounds retested in dose-response had high values
T4 sequence (whole entry): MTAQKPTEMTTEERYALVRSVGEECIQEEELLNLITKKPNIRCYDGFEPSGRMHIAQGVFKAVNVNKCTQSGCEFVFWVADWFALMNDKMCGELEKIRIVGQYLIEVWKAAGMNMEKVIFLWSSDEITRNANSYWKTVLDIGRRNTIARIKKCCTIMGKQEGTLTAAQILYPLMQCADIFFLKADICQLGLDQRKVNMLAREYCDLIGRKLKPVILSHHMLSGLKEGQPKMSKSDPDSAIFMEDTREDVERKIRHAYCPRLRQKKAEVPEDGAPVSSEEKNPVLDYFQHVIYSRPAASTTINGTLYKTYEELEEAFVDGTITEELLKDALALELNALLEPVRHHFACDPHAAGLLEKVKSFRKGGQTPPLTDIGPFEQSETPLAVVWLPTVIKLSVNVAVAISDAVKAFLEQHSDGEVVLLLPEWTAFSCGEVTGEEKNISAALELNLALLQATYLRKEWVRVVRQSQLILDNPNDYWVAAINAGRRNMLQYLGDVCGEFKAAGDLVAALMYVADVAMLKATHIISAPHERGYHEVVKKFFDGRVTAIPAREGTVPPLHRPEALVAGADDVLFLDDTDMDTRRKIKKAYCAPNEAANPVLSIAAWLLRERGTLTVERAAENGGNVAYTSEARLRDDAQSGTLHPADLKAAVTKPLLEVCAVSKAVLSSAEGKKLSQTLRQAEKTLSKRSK

[10] = target: T4, Tyrosyl-tRNA synthetase, putative (Trypanosoma cruzi (strain CL Brener)); experiment: Trypanosoma cruzi tyrosyl tRNA synthetase (TcYRS) SOP; type: functional; conditions: 30 µM
[11] = target: Chromo domain-containing protein 1 (Saccharomyces cerevisiae (strain ATCC 204508 / S288c) (Baker's yeast)) (UniProt P32657); experiment: ScCHD-1 Enzyme Inhibition Assay; type: functional; conditions: 30 µM; note: in the data most compounds retested in dose-response had high values
Sequence of Chromo domain-containing protein 1 (Saccharomyces cerevisiae (strain ATCC 204508 / S288c) (Baker's yeast)) (P32657 whole entry, the tested form may be a part): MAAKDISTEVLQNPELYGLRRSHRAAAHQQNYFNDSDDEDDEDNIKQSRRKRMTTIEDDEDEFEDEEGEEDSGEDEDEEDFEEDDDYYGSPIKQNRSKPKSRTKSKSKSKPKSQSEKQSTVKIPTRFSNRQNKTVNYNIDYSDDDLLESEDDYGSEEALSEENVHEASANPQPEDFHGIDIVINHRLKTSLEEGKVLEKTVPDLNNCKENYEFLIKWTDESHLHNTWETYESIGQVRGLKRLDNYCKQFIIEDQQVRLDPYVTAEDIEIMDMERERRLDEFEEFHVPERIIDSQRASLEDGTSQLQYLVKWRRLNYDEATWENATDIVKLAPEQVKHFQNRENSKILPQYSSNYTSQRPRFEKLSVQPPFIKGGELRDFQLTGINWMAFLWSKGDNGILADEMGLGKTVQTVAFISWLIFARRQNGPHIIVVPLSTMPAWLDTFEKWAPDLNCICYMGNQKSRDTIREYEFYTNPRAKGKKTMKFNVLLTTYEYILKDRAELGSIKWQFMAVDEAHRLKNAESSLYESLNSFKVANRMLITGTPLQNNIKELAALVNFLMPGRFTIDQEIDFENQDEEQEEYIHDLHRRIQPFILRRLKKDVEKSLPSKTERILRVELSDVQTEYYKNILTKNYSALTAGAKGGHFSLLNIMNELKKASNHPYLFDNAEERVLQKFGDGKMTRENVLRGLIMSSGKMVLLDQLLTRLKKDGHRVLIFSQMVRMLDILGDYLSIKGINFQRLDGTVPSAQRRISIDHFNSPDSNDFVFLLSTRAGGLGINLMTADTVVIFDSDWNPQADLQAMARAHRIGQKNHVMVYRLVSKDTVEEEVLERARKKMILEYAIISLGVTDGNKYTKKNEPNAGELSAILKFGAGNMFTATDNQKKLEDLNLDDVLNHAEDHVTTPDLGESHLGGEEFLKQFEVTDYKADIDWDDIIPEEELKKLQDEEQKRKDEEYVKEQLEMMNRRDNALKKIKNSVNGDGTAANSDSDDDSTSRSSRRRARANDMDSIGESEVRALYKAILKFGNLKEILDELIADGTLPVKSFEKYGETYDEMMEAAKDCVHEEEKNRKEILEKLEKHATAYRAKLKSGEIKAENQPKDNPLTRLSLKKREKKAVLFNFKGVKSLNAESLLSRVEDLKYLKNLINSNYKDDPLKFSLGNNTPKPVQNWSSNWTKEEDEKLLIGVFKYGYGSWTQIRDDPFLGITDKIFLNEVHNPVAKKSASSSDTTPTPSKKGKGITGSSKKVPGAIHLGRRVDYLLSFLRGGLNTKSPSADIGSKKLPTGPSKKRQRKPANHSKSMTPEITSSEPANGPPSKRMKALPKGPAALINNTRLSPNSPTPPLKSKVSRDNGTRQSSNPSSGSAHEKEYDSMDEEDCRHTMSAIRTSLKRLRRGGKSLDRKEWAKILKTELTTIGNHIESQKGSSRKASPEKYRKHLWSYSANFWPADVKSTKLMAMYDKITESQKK

Sequence of Protein translocase subunit SecA (Escherichia coli (strain K12)) (P10408 whole entry): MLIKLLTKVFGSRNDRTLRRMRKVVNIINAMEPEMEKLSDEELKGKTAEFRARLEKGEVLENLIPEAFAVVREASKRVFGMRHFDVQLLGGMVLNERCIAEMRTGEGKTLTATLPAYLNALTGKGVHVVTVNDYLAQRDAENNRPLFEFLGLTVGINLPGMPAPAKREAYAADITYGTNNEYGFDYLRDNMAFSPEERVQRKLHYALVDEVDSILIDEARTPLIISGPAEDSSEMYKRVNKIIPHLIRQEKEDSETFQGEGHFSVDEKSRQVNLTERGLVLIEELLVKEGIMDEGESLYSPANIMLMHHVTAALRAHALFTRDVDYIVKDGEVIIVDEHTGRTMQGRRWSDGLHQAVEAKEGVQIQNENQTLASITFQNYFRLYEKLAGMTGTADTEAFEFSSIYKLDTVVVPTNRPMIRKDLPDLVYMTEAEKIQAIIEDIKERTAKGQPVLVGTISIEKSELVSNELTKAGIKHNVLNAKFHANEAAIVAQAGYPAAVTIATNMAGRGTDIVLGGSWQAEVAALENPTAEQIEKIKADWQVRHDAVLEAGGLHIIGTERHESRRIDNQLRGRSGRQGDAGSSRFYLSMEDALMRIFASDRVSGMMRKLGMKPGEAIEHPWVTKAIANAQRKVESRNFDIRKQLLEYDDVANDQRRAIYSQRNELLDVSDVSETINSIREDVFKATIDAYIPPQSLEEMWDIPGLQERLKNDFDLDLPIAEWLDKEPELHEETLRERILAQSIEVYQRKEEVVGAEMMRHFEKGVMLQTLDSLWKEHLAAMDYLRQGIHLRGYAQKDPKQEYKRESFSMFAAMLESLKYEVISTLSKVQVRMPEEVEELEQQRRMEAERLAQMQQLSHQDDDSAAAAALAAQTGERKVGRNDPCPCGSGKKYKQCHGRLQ
Sequence of Sialic acid-binding Ig-like lectin 9 (Homo sapiens) (Q9Y336 whole entry): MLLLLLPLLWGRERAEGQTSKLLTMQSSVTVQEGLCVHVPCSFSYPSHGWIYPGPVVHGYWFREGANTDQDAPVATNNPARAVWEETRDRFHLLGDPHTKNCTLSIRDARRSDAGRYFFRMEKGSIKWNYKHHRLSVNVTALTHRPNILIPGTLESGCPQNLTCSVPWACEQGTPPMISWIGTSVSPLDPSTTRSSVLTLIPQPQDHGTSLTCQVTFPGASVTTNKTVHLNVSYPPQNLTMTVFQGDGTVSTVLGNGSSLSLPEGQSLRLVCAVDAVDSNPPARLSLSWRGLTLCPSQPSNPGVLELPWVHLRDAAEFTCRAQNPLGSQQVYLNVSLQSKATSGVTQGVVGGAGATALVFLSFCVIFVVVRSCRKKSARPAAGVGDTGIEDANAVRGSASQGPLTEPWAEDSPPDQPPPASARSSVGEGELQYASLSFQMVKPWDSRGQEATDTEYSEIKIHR

| Compound | Percent Effect [1] | Percent Effect [2] | Percent Effect [3] | Percent Effect [4] | Percent Effect [5] | Percent Effect [6] | Percent Effect [7] | Percent Effect [8] | Percent Effect [9] | Percent Effect [10] | Percent Effect [11] |
| --- | --- | --- | --- | --- | --- | --- | --- | --- | --- | --- | --- |
| Cc1cnc(C(=O)N2CCc3ncnc(C)c3CC2)cn1 | -2.65% | 0% | -0.0548% | 5.51% | -1.39% | -2.79% | 15.8% | 19.6% | 2.08% | 11.1% | -2.02% |
| CCSCC(C)NCc1nncn1C1CCCCC1 (configuration not stated) | -0.842% | 6.94% | -1.51% | -1.31% | 2.23% | 0.883% | 16% | -2.28% | 11.6% | 20.5% | -4.13% |
| c1cc(CNCC2OCCc3cn(CC4CCOCC4)nc32)ccn1 (configuration not stated) | -0.867% | -37.8% | 1.52% | -8.34% | 1.86% | 4.78% | 29% | 18.1% | 6.49% | 17.9% | 1.56% |
| Cc1ccc(-c2noc(CN3CCOC(Cn4cncn4)C3)n2)cc1 (configuration not stated) | -4.95% | -5.41% | 0.576% | 2.63% | 2.14% | -2.03% | -1.79% | 8.27% | 2.97% | -1.22% | 5.54% |
| Cc1nccn1-c1cccc(C2CCCN(C3CCCCC3)C2)n1 (configuration not stated) | -7.63% | -4.05% | 3.56% | -0.877% | 2.17% | 4.41% | 14.8% | 2.91% | 22.6% | 27.3% | -10.9% |
| Cc1ncsc1C(=O)NCCSCc1cccs1 | -1.5% | 2.7% | -1.07% | 13.7% | 3.44% | -3.14% | 7.9% | 16.5% | 0% | 11% | -5.27% |
| O=C(NC1CCCC1)N1CCCC(c2nccn2Cc2ccncc2)C1 (configuration not stated) | -3.14% | 4.17% | 2.03% | 9.67% | 8.07% | -0.883% | 7.54% | -38.2% | 4.21% | 5.13% | -4.06% |
| CC1c2ncc(CN3CCN(C)CC3)n2CCN1CC1CC1 (configuration not stated) | -1.8% | 18.7% | -6.67% | 5.11% | 5.99% | -54.7% | 6.33% | -3.72% | 6.25% | 17.5% | -8.05% |
| CCn1nnc2c1C(COC)CN(Cc1cccs1)C2 (configuration not stated) | -2.49% | 5.41% | 4.39% | 6.4% | 4.69% | 1.67% | 12.3% | -4.92% | 4.95% | 8.54% | -4.09% |
| CSCC(=O)N1CCCN(c2ccccc2C)CC1 | -7.55% | 2.7% | -2.83% | -3.96% | -5.18% | -0.248% | 1.8% | 4.54% | 1.07% | 6.17% | -3.91% |
| O=C(NCCO)C1(Cc2cc(-c3ccc(F)cc3F)no2)CCOCC1 | -2.99% | 12.2% | 14.6% | -1.56% | 0.988% | 1.16% | 15.8% | 23.3% | 0% | 6.49% | -16.7% |
| COc1ccc(C2CCCN2C(=O)c2csc(NC(C)=O)n2)cc1 (configuration not stated) | -5.5% | 18.2% | 41.8% | -5.49% | -3.37% | 2.85% | 4.56% | 17.3% | 6.8% | 12.2% | -8.21% |
| O=C(N1CCCC1)N1CCc2ncnc(C3CCOC3)c2CC1 (configuration not stated) | 2.86% | -2.67% | 9.11% | 2.99% | -0.591% | 3.5% | 7.14% | 3.4% | 3.19% | -1.28% | -1.1% |
| CCCOc1cccc(CNC(=O)CN2CCN(C)CC2C)c1 (configuration not stated) | -1.3% | 13.5% | -7.22% | 15% | 1.02% | -6.47% | 1.98% | 14.1% | 3.96% | 15.8% | -9.26% |
| CCN(Cc1nc2c(cnn2C)c(=O)[nH]1)Cc1cccs1 | -4.13% | 15.6% | -1.29% | -13.1% | 4.6% | -10.3% | 15.3% | -0.846% | 7.62% | 25.9% | -21.1% |
| Cc1ccsc1C(=O)NCCCn1nc2ccccn2c1=O | -1.75% | 16.2% | -0.37% | -0.759% | -3.99% | 1.66% | 9.52% | 20.9% | 5.94% | 18.3% | -8.98% |
| c1coc(-c2nnc(CN3CCCC(CN4CCCCCC4)C3)o2)c1 (configuration not stated) | -4.64% | 7.89% | 0.651% | 1.71% | 8.67% | -7.1% | -1.25% | 4.66% | 5.32% | 10.4% | -3.8% |
| CCCc1nc(CN2CCCC2Cn2cncn2)cs1 (configuration not stated) | -3.84% | 12.7% | -5.8% | 9.38% | 3.87% | -24.3% | 5.98% | 4.39% | 10.3% | 24.1% | -3.42% |
| Cc1ccc(CN2CCCn3nnc(COCC4CC4)c3C2)s1 | 0.823% | 16% | 9.89% | -6.88% | -2.76% | -11% | 6.96% | 12.7% | 5.32% | 11.5% | -3.12% |
| COc1ccccc1OCCN1CCC(N2CCNC2=O)CC1 | -6.27% | 5.41% | 1.68% | 3.47% | -5.66% | 3.51% | 12% | 18.9% | -3.96% | -13.4% | 0.174% |
| CCc1nccn1C1CCCN(C(=O)c2cnn(C)c2C2CC2)C1 (configuration not stated) | -5.61% | 8.11% | -0.679% | 1.6% | -6.51% | -4.41% | 6.49% | 23.9% | 3.45% | 6.17% | -2.99% |
| COc1cnc(C2(O)CCN(C(=O)c3cccnc3)CC2)c(OC)n1 | -4.3% | 4.05% | 11.7% | 7.31% | -1.78% | -0.696% | -0.156% | -1.41% | 5.38% | 6.49% | -4.19% |
